Bioassay records: PubChem BioAssay, National Center for Advancing Translational Sciences (NCATS)
KB-3-1 cytotox – qHTS assay for MDR1-selective chemotherapeutics: Primary screen using the parental adenocarcinoma cell KB-3-1; 400,000 compounds, 1.4% hits; KB-3-1 viability, CellTiter-Glo ATP luminescence, 72 h; Potency, µM (highest dose often 46.1 µM), most hits filed as cytotoxic; AID 1347075, 2019; note: % is set by controls: 0 for no effect and ±100 for the full control effect; nearly all actives have a fitted effect of over 60% in size
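Cytotoxicity measured as CellTiter-Glo luminescence after 72 h at 37 C. Compound titrations were pinned onto drug-naive KB-3-1 parental adenocarcinoma cells grown in DMEM with 10% FBS, and normalized data fitted to concentration-response curves.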
SW480 rerep – A quantitative high throughput screen for small molecules that induce DNA re-replication in SW480 colon adenocarcinoma cells | SW480 DNA re-replication, Hoechst DNA content imaging, 48 h | Potency, µM (doses to about 46.1 µM), for inactives: at the top dose re-replication activation, usual class: activators | 340,000 compounds, 1.8% hits; note: % of control where 0% means no effect; nearly all actives have a fitted effect of over 55% in size
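Treated cells incubate 48 hr (37 C, 5% CO2), are stained 40 min with Hoechst, and nuclear fluorescence is enumerated; a rise in nuclei with high DNA signal marks re-replication.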
HT1080-NT tox – qHTS for induction of synthetic lethality in tumor cells producing 2HG: qHTS for the HT-1080-NT fibrosarcoma cell line | HT-1080-NT fibrosarcoma viability, CellTiter-Glo ATP luminescence, 48 h | Potency, µM (top dose mostly 46.1 µM), inactives show at the highest dose activity, negative = less viability, actives largely listed as cytotoxic | 360,000 compounds, 1.6% hits | AID 686970, 2013;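 note: NT is the 2HG producing partner of a matched IDH1 knockdown line; 0% = DMSO-treated cells and -100% = media-only wells without cells; nearly all actives have a fitted effect of over 55% in size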
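Compounds were tested in concentration-response format on HT-1080-NT cells for 48 hours at 37 degrees C. Cell viability came from CellTiter-Glo luminescence; curves were classified by r2, response magnitude and activity.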
HT1080 IDH1KD tx – qHTS for induction of synthetic lethality in tumor cells producing 2HG: qHTS for the HT-1080-IDH1KD cell line; 360,000 compounds, 2% hits; AID 686971, 2013; Potency, µM (titrated, usually from 46.1 µM), for the others: top-dose activity, negative = toxicity, usual class: cytotoxic; HT-1080 IDH1 knockdown viability, ATP luminescence, 48 h;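 note: 0% = DMSO wells and -100% = cell-free medium wells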
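% activity derives from luminescence (CellTiter-Glo), normalised to DMSO and no-cell wells. HT-1080-IDH1KD cells, 750/well, had 48 h compound exposure at 37 °C.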
KB-V1 MDR tox – qHTS assay for MDR1-selective chemotherapeutics: Primary screen using the drug-selected MDR subline cells KB-V1; Potency, µM (doses to about 46.1 µM), actives largely listed as cytotoxic; KB-V1 MDR cells viability, CellTiter-Glo, 72 h; 400,000 compounds, 3.4% hits; note: % is set by controls: 0 for no effect and ±100 for the full control effect; nearly all actives have a fitted effect of over 60% in size
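Luminescent ATP read-out (CellTiter-Glo, 10 min) measures survival of drug-selected KB-V1 MDR cells after 72 h, 37 degrees C compound exposure. Medium: phenol-red-free DMEM, 10% FBS. Values from fitted concentration-response curves.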
MCF10A rerep – A quantitative high throughput screen for small molecules that induce DNA re-replication in MCF 10a normal breast cells | MCF 10A DNA re-replication, Hoechst nuclear intensity, 48 h | 350,000 compounds, 2.9% hits | Potency, µM (series often up to 46.1 µM), for inactives: at the top dose activity, positive = re-replication, hits mostly activators | AID 624296, 2012; note: % of control where 0% means no effect; nearly all actives have a fitted effect of over 50% in size
Numbers without * were called inactive; i = inactive; ? = inconclusive; nt = not tested or not shown; [ ] = dose if it differs, or a comment. The list is not random: actives were taken first. Their share in the collection is about 8%. Calls come from the whole dose curve; as a rule, active = well fitted curve in the direction sought with a large enough effect; inconclusive = small, poorly fitted or top-dose-only effect, or another doubt; inactive = no such curve, though single readings can be large; an effect the other way counts as inactive or inconclusive. Potency is the fitted concentration of half-maximal effect.

SMILES	KB-3-1 cytotox	SW480 rerep	HT1080-NT tox	HT1080 IDH1KD tx	KB-V1 MDR tox	MCF10A rerep
CC[N+]1(CC(=O)c2ccc(Cl)cc2)CCCCC1	i	nt	nt	nt	i	nt
O=C(CN1C2=NCCCN2c2ccccc21)c1ccc(Br)s1	?	-1.9%	?	-27.8%	10.3µM*	-1.5%
Cc1ccc(C(=O)/C=C/c2ccc(-c3ccc(C)cc3)o2)cc1	i	68.7%	-0.4%	-4.8%	i	20.6µM*
COc1ccc(-c2oc3cccnc3c2C#CC2(O)CCCCC2)cc1	i	26.8%	?	?	i	18.4µM*
Cc1cc2c(cc1C)N(Cc1ccc(Cl)cc1)C1=NCCCN12	?	-0.8%	25.9µM*	?	?	20.8%
CCOc1cc(/C=N/N=C(\N)c2nonc2N)cc(Br)c1OCc1cccc2ccccc12	?	?	23.1µM*	18.4µM*	?	?
CCN(CC)CC(=O)Nc1ccc2c(c1)N(C(=O)CN(CC)CC)c1ccccc1CC2	i	?	?	?	?	-16.8%
CC1(c2nnc(-c3ccc(F)cc3)o2)CC(c2cccc(Cl)c2)=NO1 (configuration not stated)	i	29.3%[9.22 µM]	-3.7%	-17.6%	i	?
Cc1cccc(NC(=S)/N=C(\N)Nc2nc(C)c3ccccc3n2)c1	?	-8.4%	-20.5%	-27.1%	?	28.4%
Cc1cc(-c2cccnc2)c(C#N)c(SCc2cccc(F)c2)n1	i	0.3%	-13.1%	?	11.6µM*	-1.1%
Cc1ccccc1CS(=O)(=O)CC(O)CN1CCCC1=O (configuration not stated)	i	-2.0%	-0.5%	1.7%	i	1.8%
N#C/C(=C\C1CC=CCC1)c1nc2ccccc2[nH]1 (configuration not stated)	?	?	?	?	13µM*	?
COc1cccc(-n2c(=O)c3c(C)c(C)sc3n(Cc3ccccc3C#N)c2=O)c1	i	nt	nt	nt	i	nt
CC(C)C1C(=O)Nc2ccc(S(=O)(=O)NCCc3ccc(Cl)cc3)cc21 (configuration not stated)	i	nt	nt	nt	i	nt
Nc1cc2c(cc1C(=O)c1cccc(Br)c1)OCCO2	?	?	-21.2%	?	i	20.6µM*
Clc1nc(NCc2ccco2)nc(N2CCCCC2)n1	i	4.61µM*	11.0%	8.1%	i	?
O=C(c1cccc(S(=O)(=O)N2CCc3ccccc3C2)c1)N1CCN(c2ccc(O)cc2)CC1	?	?	-9.6%	-20.2%	13µM*	?
O=C(CCc1ccccc1)NCC(c1ccco1)N1CCc2ccccc21 (configuration not stated)	3.66µM*	18.4µM*	6.51µM*	5.17µM*	7.31µM*	4.61µM*
O=C(NC12CC3CC(CC(C3)C1)C2)c1ccc(=O)oc1	i	-8.1%	-0.2%	0.1%	i	-1.0%
COc1ccc(C(=O)N[C@H](C(=O)Nc2nc3ccccc3[nH]2)C(C)C)cc1	2.06µM*	9.2µM*	5.8µM*	5.8µM*	16.4µM*	?
CN1CCN(c2ccc(-c3cc(NC=O)c4ncc(-c5ccc(F)cc5)n4c3)cc2)CC1	?	nt	?	?	i	nt
COc1ccc(Cl)cc1NC(=O)CN(C)C(=O)c1sccc1-c1ccccc1	i	-4.4%	-18.4%	-25.6%	i	1.6%
Cc1cnc(NC(=O)C2CC(=O)N(c3ccc4c(c3)OCCO4)C2)s1 (configuration not stated)	i	-3.2%	-0.1%	-15.6%	14.6µM*	2.0%
O=C1COc2ccc(C(=O)CCl)cc2N1	?	20.6µM*	-20.6%	-8.5%	i	20.6µM*
CC(=O)c1ccc(OCCCC(=O)Nc2ccc(Cl)c(S(=O)(=O)N3CCOCC3)c2)cc1	?	4.1%	-5.3%	-17.4%	i	17.2%
SMILES	KB-3-1 cytotox	SW480 rerep	HT1080-NT tox	HT1080 IDH1KD tx	KB-V1 MDR tox	MCF10A rerep
N#CC1=C(N)C(C#N)(C#N)[C@H](c2ccoc2)[C@H]2CN(Cc3ccccc3)CC=C12	5.17µM*	16.4µM*	?	2.59µM*	?	7.31µM*
Oc1c(CN2CCCCC2)cc(Br)c2cccnc12	13µM*	?	?	?	?	23.1µM*
O=C(NC(c1ccc(Cl)cc1)c1ccsc1)C1CCN(Cc2cccc(C(F)(F)F)c2)CC1 (configuration not stated)	i	nt	3.3%	-0.3%	?	nt
CCCS(=O)(=O)N1CCCC(c2nc(-c3ccc(OC)cc3)no2)C1 (configuration not stated)	i	5.8%	4.6%	6.2%	13µM*	9.9%
COc1ccc(NC(=O)CCNS(=O)(=O)c2ccc3c(c2)CCN3C(=O)C2CC2)cc1Cl	i	nt	nt	nt	?	nt
CN1CCc2[nH]c3ccc(Cl)cc3c2C1	i	nt	nt	nt	?	nt
CN(Cc1cccs1)c1ncnc2ccc(-c3ccc4cn(C)nc4c3)cc12	?	nt	nt	nt	i	nt
Cc1cc(S(=O)(=O)Nc2cc3c(cc2Cl)n(C)c(=O)c(=O)n3C)ccc1F	i	nt	nt	nt	i	nt
CC1CCN(S(=O)(=O)N2CCCC(C(=O)NCc3ccc(F)cc3)C2)CC1 (configuration not stated)	i	15.7%	-6.8%	-3.2%	i	0.2%
CCCCCC[C@@H](O)C/C=C\CCCCCCCC(=O)O	nt	-0.2%	nt	nt	nt	10.3%
CCNC(=S)NNC(=O)c1csc(C(C)C)c1	?	-2.1%	-0.6%	3.1%	20.6µM*	-3.2%
Cc1cc(C)nc(Nc2nc(C(N)Cc3ccc(Cl)cc3)cs2)n1 (configuration not stated)	i	nt	20.6µM*	14.6µM*	?	nt
